Pf growth 48h = inhibits P. falciparum growth in the first generation, 48 h. 310,000 compounds, 5.9% hits. Potency, µM (highest dose often 28.7 µM), for inactives: at the top dose activity change, negative = inhibition, actives largely listed as inhibitors. AID 504832. P. falciparum luciferase growth in erythrocytes, 48 h; further: on the % scale 0 is the no-effect control and ±100 the full control effect
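A one-generation exposure of luciferase-tagged malaria parasites in RPMI 1640/Albumax erythrocyte culture, 37 C and 5% CO2. Inhibition is inferred from decreased luminescence after adding detection reagent.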
AmpC no deterg = blocks E. coli AmpC beta-lactamase in detergent-free assay; 330,000 compounds, 0.52% hits; P00811; Potency, µM (titrated, usually from 57.1 µM), without a hit: top-dose activity change, negative = inhibition, most hits filed as inhibitors; AmpC nitrocefin hydrolysis, absorbance 480 nm, 0.0001% Triton;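 further: plate controls were no compound for no effect and no enzyme for full effect; nearly all actives have a fitted effect of over 20% in size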
Target sequence (P00811 whole entry, looked up): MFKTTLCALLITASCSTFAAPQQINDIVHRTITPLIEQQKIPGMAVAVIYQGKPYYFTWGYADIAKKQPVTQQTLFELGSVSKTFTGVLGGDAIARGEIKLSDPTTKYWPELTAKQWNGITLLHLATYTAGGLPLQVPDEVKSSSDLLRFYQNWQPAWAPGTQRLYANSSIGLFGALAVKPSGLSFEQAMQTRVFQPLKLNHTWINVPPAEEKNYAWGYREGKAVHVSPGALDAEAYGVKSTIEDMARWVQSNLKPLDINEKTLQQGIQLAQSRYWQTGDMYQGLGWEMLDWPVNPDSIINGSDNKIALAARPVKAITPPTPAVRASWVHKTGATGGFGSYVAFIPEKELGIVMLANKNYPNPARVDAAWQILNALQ
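AmpC (5.3 nM in the dispensed reagent) in 20 mM phosphate pH 7.0 with 0.01% (detergent screen) or 0.0001% Triton X-100 was preincubated with compounds for 15 min at room temperature. Nitrocefin was then added from an 800 uM solution, and hydrolysis was followed at 480 nm.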
AmpC detergent = AmpC beta-lactamase inhibition with detergent present; Potency, µM (series often up to 114 µM), for inactives: at the highest dose activity change, negative = inhibition, usual class: inhibitors; 370,000 compounds, 0.041% hits; AmpC hydrolysis of nitrocefin, absorbance 480 nm, 0.01% Triton;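 further: 0% = no-compound wells and -100% = no-enzyme wells; nearly all actives have a fitted effect of over 25% in size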
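AmpC (5.3 nM in the dispensed reagent) in 20 mM phosphate pH 7.0 with 0.01% (detergent screen) or 0.0001% Triton X-100 was preincubated with compounds for 15 min at room temperature. Nitrocefin was then added from an 800 uM solution, and hydrolysis was followed at 480 nm.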
Sm TGR inh = S. mansoni TGR enzyme inhibition. Q962Y6. purified TGR, DTNB reduction, TNB absorbance 405 nm. Potency, µM (series often up to 114 µM), for the others: at the top dose activity change, negative = inhibition, hits mostly inhibitors. 360,000 compounds, 3% hits; further: on the % scale 0 is the no-effect control and ±100 the full control effect; nearly all actives have a fitted effect of over 60% in size
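TGR 20 nM + NADPH 100 uM (dispensed conc.), cpd preinc 15 min RT; start with NADPH (500 uM addition) then DTNB (15 mM addition). Kinetic TNB absorbance, 405 nm filter. Four-parameter Hill fit across titration.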
Pf growth 96h = P. falciparum growth inhibition at 96 hours. P. falciparum luciferase reporter growth, 96 h. AID 504834. 320,000 compounds, 6.9% hits. Potency, µM (doses to about 28.7 µM), inactives show top-dose activity change, negative = inhibition, hits mostly inhibitors; further: on the % scale 0 is the no-effect control and ±100 the full control effect
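Plates of compound plus infected erythrocytes (2% hematocrit, 0.05% parasitemia final) incubate 96 hours, 37 C, 5% CO2. Detection reagent added; reduced luminescence from the parasites' luciferase reporter flags inhibition.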
SARS PLP yeast = SARS-CoV PLP inhibition in yeast. S. cerevisiae expressing SARS-CoV PLpro, growth rescue. Potency, µM (highest dose often 32.9 µM), inactives show at the highest dose activity, positive = growth rescue, most hits filed as activators. 330,000 compounds, 0.19% hits. AID 485353; calls by dose curve; further: 0% is about no effect; nearly all actives have a fitted effect of over 55% in size
The depositor's hits bear a star; ? = inconclusive; · = no result given; [ ] = dose if it differs, or a comment. Shown are actives, neighbours in structure and some others; about 12% of the full set was active somewhere. Unless noted, the call rests on the fitted dose curve; in most records, active means well fitted curve in the direction sought with a large enough effect; inconclusive means small, poorly fitted or top-dose-only effect, or another doubt; inactive means no such curve, though single readings can be large; an effect the other way counts as inactive or inconclusive. Potency means the concentration at half of the fitted maximal effect.

SMILES	Pf growth 48h	AmpC no deterg	AmpC detergent	Sm TGR inh	Pf growth 96h	SARS PLP yeast
NC(=O)N/N=C/c1sc(=O)n(-c2ccccc2)c1Cl	28%	-3%	4%	32µM*	25%	6%
CC(=O)Nc1ccc2nc(-c3ccc(Br)o3)[nH]c2c1	220%	-16%	-6%	25µM*	-23%	1%
CCCn1c(NC(=O)c2ccccc2)nc2ccccc21	?	-24%	-7%	-17%	54%	-22%
O=C(Nc1ccc(NC(=O)c2cccs2)cc1)c1ccc(Br)o1	·	-44%	-2%	0%	31%	-1%
CCC1Oc2ccc(C)cc2N(CC(=O)N(Cc2cccnc2)Cc2ccc(C)o2)C1=O (stereo not given)	12µM*	144%	?	-13%	251%	-6%
Cc1cccc(CSCc2ccc(C(=O)O)o2)c1	0%	-20%	-8%	50µM*	168%	1%
CCNC(=O)C1CCCN(c2nn3cc(-c4ccc(C)cc4)nc3s2)C1 (stereo not given)	·	·	5%	1%	·	·
Cc1ccccc1-n1ncc2c1CC(C)(C)CC2NC(=O)C1CCC1 (stereo not given)	?	40%	1%	-1%	14%	-3%
Cc1cc(C(=O)CCC(=O)NCC2COc3ccccc3O2)c(C)s1 (stereo not given)	?	-7%	-18%	-1%	18%	-6%
COCc1nnc(NC(=O)c2cccc(NC(=O)c3ccccc3)c2)s1	0%	-29%	-2%	0%	0%	3%
C/C(=N\Nc1nc(N2CCOCC2)nc(N2CCOCC2)n1)c1cccs1	16%	-17%	-5%	9%	-22%	-1%
CCOc1ccc(-c2cc(C(=O)NCc3ccc(C)cc3)c3ccccc3n2)cc1	·	·	-6%	-7%	·	·
O=C(Sc1cccc2cccnc12)c1ccccc1Br	1.3µM*	-27%	-7%	-19%	4.7µM*	-51%
CCC(C(=O)OC)n1cnc2c(nnn2-c2ccc(C)cc2)c1=O (stereo not given)	17%	-5%	-13%	14%	41%	-5%
Cc1ccc(C)c(NC(=O)Cn2c(SCC(=O)NCc3ccccc3)nc3ccccc32)c1	·	·	-5%	-16%	·	·
COc1ccc(Nc2nc(-c3sc(NC(C)=O)nc3C)cs2)cc1	·	17%	?	?	10µM*	3.2µM*
CC1CN(C(=O)N2CCC(C(=O)NC3CCCCCC3)CC2)c2cc(Cl)ccc2O1 (stereo not given)	·	·	-1%	-15%	·	·
COc1ccc(C(=O)Nc2cccc(C(=O)N3CCCCC3)c2)cc1	?	2%	1%	-7%	?	7%
Cc1cccc(-n2c(/C=C/c3c[nH]c4ccccc34)nc3ccccc3c2=O)c1	·	·	13%	8%	·	·
CC(C)CNC(=O)COC(=O)c1cc(S(=O)(=O)N(C)C)ccc1N1CCCC1	-27%	24%	-3%	-5%	45%[1.15 µM]	0%
CC(C)Cn1cnc2c1c(=O)n(CC(=O)Nc1ccc3c(c1)OCO3)c(=O)n2Cc1ccccc1	9.3µM*	-14%	-2%	-9%	10µM*	6%
CCCn1c(/C=C/c2ccco2)nc2ccccc21	19%	-18%	-6%	20µM*	?	-23%
COc1ccc(N2CCN(CCNC(=O)C3CC(=O)N(C4CCCC4)C3)CC2)cc1 (stereo not given)	17%	-2%	-1%	7%	1.9µM*	3%
CCOC(=O)C1=C(C)N(c2ccccc2)C(=O)/C1=C\c1cccs1	-25%	-17%	?	-4%	25%	-13%
CCOC(=O)N1CCc2c(sc(NC(=O)c3ccc(Cl)s3)c2C(N)=O)C1	?	-41%	?	-27%	13µM*	·
SMILES	Pf growth 48h	AmpC no deterg	AmpC detergent	Sm TGR inh	Pf growth 96h	SARS PLP yeast
CCOC(=O)c1nnn(-c2nn3nnnc3c3ccccc23)c1C	0.93µM*	18%	-12%	-12%	-29%	0%
Cc1cccc(Nc2nnc(SCC(=O)Nc3ccccc3[N+](=O)[O-])s2)c1C	?	-44%	?	-2%	?	-19%
COc1ccc2[nH]cc(C(=O)CNc3nc(C)cs3)c2c1	1.7µM*	-31%	2%	4%	36%	-13%
CCc1ccc(-n2cc(-c3ccc(F)cc3)[n+]3c2SCCC3)cc1	1.5µM*	-9%	0%	2%	?	-5%
COc1cc(NC(=S)NCc2ccco2)cc(OC)c1OC	-1%	1%	-14%	-35%	5.2µM*	1%
O=C(/C=C/c1ccccc1)NC1CCSC1=O (stereo not given)	35%	-15%	-13%	12%	10µM*	-32%
COc1cccc(CNCc2ccc(OC)c3ccccc23)c1OC	?	22%	3%	?	?	1%
COc1ccc(-c2cn(CCc3c[nH]c4ccccc34)nn2)cc1	12%	-35%	-2%	-6%	9.3µM*	3%
CN=C1SC(CC(=O)Nc2ccccc2F)C(=O)N1C (stereo not given)	16%	-1%	-14%	1%	10%	7%
O=C(Nc1cnn(Cc2ccc(Cl)c(Cl)c2)c1)C12CC3CC(CC(C3)C1)C2	13µM*	-3%	0%	2%	7.4µM*	-33%
CCCCn1c(N)c(C(=O)OCC2CCCO2)c2nc3ccccc3nc21 (stereo not given)	9.3µM*	25%	3%	-3%	18%	-9%
COc1cc(Cl)c(C)cc1NC(=O)CSc1nc2ccccc2o1	4%	-25%	-17%	-15%	10µM*	-2%
Cc1c(C(=O)N2CCCCCC2)c(S(=O)(=O)Nc2ccc(OC(F)(F)F)cc2)c(C)n1C	·	·	25%	0%	·	·
CC(C)N1C(=O)/C(=C/C=C/c2ccco2)C(=O)N(Cc2ccco2)C1=O	0%	-23%	-10%	3.5µM*	4%	1%
Cc1ccc(NC(=O)CSc2nc3c(oc4ccccc43)c(=O)n2-c2ccc(F)cc2)c(C)c1	·	·	5%	10%	·	·
CCc1ccc(NC(=O)c2cnc3sc(N4CCCC4)nn3c2=O)cc1	·	·	-1%	-21%	·	·
Cn1nc(C(=O)NCc2ccccc2Cl)c2c1-c1ccccc1S(=O)(=O)C2	9%	-9%	0%	-3%	-17%	1%
